Data: PubChem BioAssay AID686970 (National Center for Advancing Translational Sciences (NCATS), 2013)
Hit rate of the full screen: of about 360,000 compounds, about 6,000 (1.7%) were called active. About 8% were inconclusive and are not listed. Calls follow the shape of the dose curve; as a rule, active = well fitted cell-killing curve with a large enough effect; inconclusive = small, poorly fitted or top-dose-only effect, or effect the other way; inactive = flat fitted curve, though single readings scatter. Shown is part of a subset that was picked to be rich in actives.

Assay: qHTS for induction of synthetic lethality in tumor cells producing 2HG: qHTS for the HT-1080-NT fibrosarcoma cell line;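 also: NT is the 2HG producing partner of a matched IDH1 knockdown line; nearly all actives have a fitted effect of over 55% in size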;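 as to activity, negative = less viability: 0% = DMSO-treated cells and -100% = media-only wells without cells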
Conditions: HT-1080-NT fibrosarcoma viability, CellTiter-Glo ATP luminescence, 48 h; series mostly up to 46.1 µM; activity, negative = less viability: at the top concentration
Method in brief: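 Luminescent CellTiter-Glo readout after 48 hours of compound exposure at 37 degrees C defined viability of HT-1080-NT cells. Activity was normalized to DMSO wells and cell-free media wells; concentration-response curves were fitted and assigned curve classes.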
Potency is read from the fitted curve at half-maximal effect.

Row | Structure (SMILES) | activity, negative = less viability | Potency
1 | Cc1cccc(NC(=O)COC(=O)c2ccccc2OCc2cccc(Br)c2)c1 | -2.81% (inactive) | –
2 | COc1cc(OC)cc(C(=O)N[C@H](C(=O)NNC(=O)c2ccc(Br)cc2)C(C)C)c1 | -0.305% (inactive) | –
3 | CCOc1ccc(NC(=O)CSc2nnc3c(n2)[nH]c2ccc(S(=O)(=O)N4CCOCC4)cc23)cc1 | 7.72% (inactive) | –
4 | Cc1ccccc1S(=O)(=O)NC(=O)C1(C)CCN1C(=O)C1(c2ccccc2)CCCC1 (stereo unspecified) | 13.7% (inactive) | –
5 | O=S1(=O)CC(N2CCN(CCO)CC2)CN1C1CCCC1 (stereo unspecified) | 25.1% (inactive) | –
6 | O=C(NN=Cc1ccccc1O)NN=Cc1ccccc1O | – | 8.2 µM (active)
7 | Cc1ccc(CNC(=O)CCNC(=O)Cn2ccc3ccccc3c2=O)cc1 | 1.01% (inactive) | –
8 | c1ccc(Cn2nnc3c(N4CCCCC4)ncnc32)cc1 | 0.199% (inactive) | –
9 | Cc1cccc(-c2cnc(C(O)c3ccc4ccccc4c3)[nH]2)c1 (stereo unspecified) | -10.5% (inactive) | –
10 | COc1ccc2oc(=O)cc(-c3cc4ccccc4o3)c2c1 | -5.9% (inactive) | –
11 | CCC1(CC)Cc2ccccc2-c2nc(CCl)[nH]c(=O)c21 | -27.6% (inactive) | –
12 | COc1ccc(C(O)C(O)(C(=O)OC(C)C)c2ccc(C)cc2)cc1 (stereo unspecified) | 6.51% (inactive) | –
13 | COC(=O)[C@]12CCCCC=C1N(Cc1ccc3c(c1)OCO3)C(=O)[C@H](CC(=O)N1CCOCC1)C2 | 8.8% (inactive) | –
14 | COc1cccc(NC(=O)Nc2ccc(F)cc2)c1 | 9.18% (inactive) | –
15 | CCOC(=O)C(=Cc1ccccc1)C(=O)c1ccccc1 | -9.52% (inactive) | –
16 | COC(=O)C[C@@H]1C=C[C@@H](NC(=O)c2cccnc2)[C@@H](CO)O1 | 18.2% (inactive) | –
17 | Cc1cc2nc(-c3ccc(F)cc3)c(Cc3ccsc3)n2c(C)c1Br | -22.5% (inactive) | –
18 | CC1(C(=O)NS(=O)(=O)c2ccc(Cl)cc2)CCN1C(=O)CC1CCCC1 (stereo unspecified) | 13.1% (inactive) | –
19 | Cn1c(NCc2cccnc2)nc2cc(-c3ccc(F)cc3)sc2c1=O | 3.48% (inactive) | –
20 | Cc1cc(C)cc(OCC(=O)NNC(=O)c2cc3ccccc3oc2=O)c1 | 10.5% (inactive) | –
21 | COc1ccc(NC(=O)CNC(=O)Cc2ccccc2)cc1OC | -0.905% (inactive) | –

Row | Structure (SMILES) | activity, negative = less viability | Potency
22 | COC(=O)c1ccc2c(c1)S(=O)(=O)NC2C (stereo unspecified) | 16.3% (inactive) | –
23 | COC(=O)CC1=NN(c2ccccc2)C(=O)C1 | 9.15% (inactive) | –
24 | COCc1[nH]nc2c1C(C1C=CCCC1)C(C#N)=C(N)O2 (stereo unspecified) | – | 14.1 µM (active)
25 | N#Cc1ccc(C(=O)Nc2nc(-c3cccs3)c(C(=O)C(F)(F)F)s2)cc1 | – | 2.91 µM (active)
26 | Nc1nc2c(Br)ccc(Br)c2cc1C(=O)NCCc1ccccc1 | 0.0286% (inactive) | –
27 | COc1ccc(CNS(=O)(=O)c2ccc(-c3cnc(C4CC4)o3)cc2)cc1 | -19.8% (inactive) | –
28 | O=S(=O)(Nc1ccc(O)c2ccccc12)c1ccc(OC(F)(F)F)cc1 | – | 23.1 µM (active)
29 | CCc1nc2c(OCc3ccccc3)cccn2c1N(C)C(=O)c1ccco1 | 21.7% (inactive) | –
30 | CCCCc1ccc(S(=O)(=O)NC(=O)C2(C)CCN2C(=O)c2c(C)noc2C)cc1 (stereo unspecified) | 0.469% (inactive) | –
31 | Cc1ccc2nc(-c3cccnc3)c(NC3CCCC3)n2c1 | 1.6% (inactive) | –
32 | CCCNC(=O)C1(C)CCN(C(=O)c2ccccc2OC(F)(F)F)C1 (stereo unspecified) | 10.9% (inactive) | –
33 | O=C1c2cccc3c([N+](=O)[O-])ccc(c23)C(=O)N1CC1CCCO1 (stereo unspecified) | – | 23.1 µM (active)
34 | CC(=O)OCC(C)n1c(=O)c2ccccc2n1C(C)=O (stereo unspecified) | 3.8% (inactive) | –
35 | COc1ccccc1NC(=O)/C=C/C(N)=O | – | 8.91 µM (active)
36 | O=C(Nc1ccc2c(c1)[C@@H]1C[C@@H](CC(=O)N3CCCCC3)O[C@@H](CO)[C@@H]1O2)NC1CCCCC1 | -11% (inactive) | –
37 | Cc1nc(C(F)(F)F)ccc1C(=O)N1CCC1(C)C(=O)NS(=O)(=O)c1ccccc1 (stereo unspecified) | 0.451% (inactive) | –
38 | COc1ccc(C(=O)OCC(=O)Nc2cccc(C(C)=O)c2)cc1OC | -1.17% (inactive) | –
39 | CCCCCCCN=C(C)c1ccccc1O | 19.4% (inactive) | –
40 | CN(c1ccccc1)S(=O)(=O)c1ccc(Cl)c(C(=O)NCCc2c[nH]c3ccccc23)c1 | -7.85% (inactive) | –
41 | CCn1cc(CN2CCC(C(=O)Nc3cccc(-c4cccc(Cl)c4)c3)CC2)cn1 | – | 14.6 µM (active)
42 | O=C(NNS(=O)(=O)c1ccc(F)cc1)c1ccc([N+](=O)[O-])cc1Cl | 2.11% (inactive) | –

Row | Structure (SMILES) | activity, negative = less viability | Potency
43 | Cc1nc(C(F)(F)F)ccc1C(=O)N1CCC1(C)C(=O)NS(=O)(=O)c1ccccc1Cl (stereo unspecified) | 23.3% (inactive) | –
44 | Cc1nc(N=C(N)N)nc2c(C)cccc12 | – | 10.3 µM (active)
45 | COc1ccc(C2=NOC(C(=O)NCc3ccco3)C2)cc1OC (stereo unspecified) | – | 6.31 µM (active)
46 | COc1ccc2nc(/N=C(\N)NC(=O)Nc3ccccc3)nc(C)c2c1 | -18.5% (inactive) | –
47 | CCc1ccccc1OCC(=O)Nc1nnc(C2CC2)s1 | 6.09% (inactive) | –
48 | CCOC(=O)C1=CCC(c2ccc(F)cc2)N(S(=O)(=O)c2ccc(C)cc2)C1 (stereo unspecified) | -28.5% (inactive) | –
49 | C[C@H]1COc2cc(N3CCSCC3)ccc2S(=O)(=O)N1 | 17.1% (inactive) | –
50 | CC(OC(=O)c1ccc(NC(=O)CC#N)cc1)C(=O)Nc1ccc(S(=O)(=O)N2CCCC2)cc1 (stereo unspecified) | -0.404% (inactive) | –
51 | CC(C)C[C@@H]1COc2cc(N3CCC[C@@H]3CO)ccc2S(=O)(=O)N1 | 5.13% (inactive) | –
52 | COc1cccc(OCCOc2cccc(/C=N/n3cnnc3)c2)c1 | -3.11% (inactive) | –
53 | Cc1ccc(S(=O)(=O)N2C[C@H]3n4c(=O)ccc(=O)n4C[C@H](OC(=O)NC4CCCC4)[C@@]3(O)C2)cc1 | -27.2% (inactive) | –
54 | CCOc1ccc(Cn2nnc(C(=O)Nc3ccc(OC)cc3OC)c2N)cc1 | -2.78% (inactive) | –
55 | CC(=O)Nc1ccc(Nc2c3ccccc3nc3ccccc23)cc1 | – | 14.6 µM (active)
56 | Cc1nn(C)c(C)c1NS(=O)(=O)c1ccc(OC(F)(F)F)cc1 | -7.69% (inactive) | –
57 | CCc1nnc(NC(=O)C2CCCN2S(=O)(=O)c2ccccc2)s1 (stereo unspecified) | -5.38% (inactive) | –
58 | Cc1cc(C)cc(NS(=O)(=O)c2ccc(Oc3ncc(C(F)(F)F)cc3Cl)cc2)c1 | – | 23.1 µM (active)
59 | COCCNC(=O)c1ccc(Cn2c(SCC(=O)NCC3CCCO3)nc3ccc(Br)cc3c2=O)cc1 (stereo unspecified) | -9.16% (inactive) | –
60 | CC(=O)c1ccccc1NC(=O)COC(=O)C1COc2ccccc2O1 (stereo unspecified) | 1.1% (inactive) | –
61 | Cc1cc(NC(=O)CSc2nnc(-c3ccco3)n2N)no1 | 2.26% (inactive) | –
